Results filed as inconclusive are left out. Active and inactive are the calls of the source. Calls come from the whole dose curve; as a rule, active = well fitted cell-killing curve with a large enough effect; inconclusive = small, poorly fitted or top-dose-only effect, or effect the other way; inactive = flat fitted curve, though single readings scatter.
Tested on: C33A
Assay: Primary qHTS to identify gynecologic anti-cancer compounds using libraries of approved drugs and bioactive compounds (AID 1345084); note: nearly all actives have a fitted effect of over 55% in size
Settings: Gynecologic cancer cell panel viability, ATPlite luminescence, 48 h; series mostly up to 57.5 µM; activity change, negative = cytotoxicity: at the top concentration
Summary of the method: (§1)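 Cells, 1,000 per well, plated 16 h, then exposed 48 h at 37 C to compounds. Viability by ATPlite luminescence after 15 min at room temperature.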
% is set by controls: 0 for no effect and ±100 for the full control effect; potency is the fitted concentration of half-maximal effect.

Row | Compound | Potency | activity change, negative = cytotoxicity
1 | C/C=C(/C)C(=O)O[C@H]1C(C)=C2[C@H]([C@@H]1OC(=O)CCCCCCC)[C@@](C)(OC(C)=O)C[C@H](OC(=O)CCC)[C@@]1(O)[C@H]2OC(=O)[C@@]1(C)O | 20 µM (active) | –
2 | Cc1c(C(=O)Nc2cccc(C(F)(F)F)c2)cc(-c2ccccc2)n1CCCN1CCOCC1 | – | -18.4% (inactive)
3 | O=C(O)c1cc(Oc2ccc(C(F)(F)F)cc2Cl)ccc1[N+](=O)[O-] | – | -4.25% (inactive)
4 | ClC1=C(Cl)[C@]2(Cl)[C@@H]3[C@@H]4C[C@@H]([C@H]5O[C@@H]45)[C@@H]3[C@@]1(Cl)C2(Cl)Cl | – | -11.9% [at 116 µM] (inactive)
5 | CC(=O)[O][Hg][c]1ccccc1 | 5.62 µM (active) | –

Tested on: CAOV3
Assay: as above
Settings: Gynecologic cancer cell panel viability, ATPlite luminescence, 48 h; series mostly up to 57.5 µM; activity change, negative = cytotoxicity: at the top concentration
Summary of the method: as §1

Row | Compound | activity change, negative = cytotoxicity | Potency
6 | Cc1c(C(=O)Nc2cccc(C(F)(F)F)c2)cc(-c2ccccc2)n1CCCN1CCOCC1 | 4.38% (inactive) | –
7 | O=C(O)c1cc(Oc2ccc(C(F)(F)F)cc2Cl)ccc1[N+](=O)[O-] | 0.0653% (inactive) | –
8 | Nc1ccc(N=Nc2ccccc2)cc1 | – | 35.5 µM (active)
9 | CC(=O)[O][Hg][c]1ccccc1 | – | 3.55 µM (active)

Tested on: CASKI
Assay: as above
Settings: Gynecologic cancer cell panel viability, ATPlite luminescence, 48 h; series mostly up to 57.5 µM; activity change, negative = cytotoxicity: at the top concentration
Summary of the method: as §1

Row | Compound | activity change, negative = cytotoxicity | Potency
10 | O=C(O)c1cc(Oc2ccc(C(F)(F)F)cc2Cl)ccc1[N+](=O)[O-] | 9.68% (inactive) | –
11 | S=C(SSC(=S)N1CCCCC1)N1CCCCC1 | -2.44% (inactive) | –
12 | ClC1=C(Cl)[C@]2(Cl)[C@@H]3[C@@H]4C[C@@H]([C@H]5O[C@@H]45)[C@@H]3[C@@]1(Cl)C2(Cl)Cl | -13.6% [at 116 µM] (inactive) | –
13 | CC(C)Oc1cccc(NC(=O)c2ccccc2C(F)(F)F)c1 | 2.48% [at 116 µM] (inactive) | –
14 | CC(=O)[O][Hg][c]1ccccc1 | – | 4.47 µM (active)

Tested on: Es-2
Assay: as above
Settings: Gynecologic cancer cell panel viability, ATPlite luminescence, 48 h; series mostly up to 57.5 µM; activity change, negative = cytotoxicity: at the top concentration
Summary of the method: as §1

Row | Compound | Potency | activity change, negative = cytotoxicity
15 | CO/C=C(/C(=O)OC)c1ccccc1Oc1cc(Oc2ccccc2C#N)ncn1 | 31.6 µM (active) | –
16 | C/C=C(/C)C(=O)O[C@H]1C(C)=C2[C@H]([C@@H]1OC(=O)CCCCCCC)[C@@](C)(OC(C)=O)C[C@H](OC(=O)CCC)[C@@]1(O)[C@H]2OC(=O)[C@@]1(C)O | 0.316 µM (active) | –
17 | Cc1c(C(=O)Nc2cccc(C(F)(F)F)c2)cc(-c2ccccc2)n1CCCN1CCOCC1 | – | -2.82% (inactive)
18 | O=C(O)c1cc(Oc2ccc(C(F)(F)F)cc2Cl)ccc1[N+](=O)[O-] | – | 18.7% (inactive)
19 | ClC1=C(Cl)[C@]2(Cl)[C@@H]3[C@@H]4C[C@@H]([C@H]5O[C@@H]45)[C@@H]3[C@@]1(Cl)C2(Cl)Cl | – | -3.37% [at 116 µM] (inactive)
20 | CC(=O)[O][Hg][c]1ccccc1 | 6.31 µM (active) | –

— PubChem BioAssay (NCATS)
